Assay outcomes: PubChem BioAssay, Broad Institute
DENV2 CPE rescue: protects cells from dengue virus 2 cytopathic effect; DENV2-infected cells, cytopathic effect rescue, plate reader; CPE inhibition, % at 9.99 µM; 1.7% of 350,000 active; in the data active means CPE inhibition above about 20%, passing the limit was not always enough; inconclusive means no clear call, values can overlap the other calls; tested in BHK-21 cells;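 further: 0% = median of neutral control wells and 100% = median of positive control wells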
N-glyco inh: blocks N-linked glycosylation in D54 reporter cells. D54 ERlucT glycosylation luciferase reporter, 24 h; percent of 100 nM tunicamycin response. reporter increase, % at 12.5 µM. 0.23% of 360,000 active. AID 588692;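 active means mean luciferase reporter signal, scaled so untreated is 0 and the glycosylation-blocking control 100, at or above a set limit in every replicate; inconclusive means mean reaches the limit but not every replicate does; inactive means mean below the limit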;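 further: luciferase carries N-glycosylation sites so blocking glycosylation raises the light; 0% = median of neutral control wells and 100% = median of 100 nM tunicamycin wells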
PglD inh: PglD (C. jejuni) enzyme inhibition; purified PglD enzyme, DTNB colorimetric CoA detection; inhibition, % at 12.5 µM; 0.098% of 360,000 active; AID 602405; in the data active means inhibition above about 16%, passing the limit was not always enough; inconclusive means no clear call, values can overlap the other calls
Rtt109 HAT inh: C. albicans Rtt109 histone acetyltransferase inhibition | Q5AAJ8 | purified Rtt109/Vps75, ThioGlo CoA-SH fluorescence, 4 h | inhibition, % at 34.9 µM | 0.16% of 330,000 active;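 active means inhibition of at least 50% in every replicate; inconclusive means best replicate reaches 50% inhibition but some replicates fall short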
Target sequence (Q5AAJ8 whole entry, looked up): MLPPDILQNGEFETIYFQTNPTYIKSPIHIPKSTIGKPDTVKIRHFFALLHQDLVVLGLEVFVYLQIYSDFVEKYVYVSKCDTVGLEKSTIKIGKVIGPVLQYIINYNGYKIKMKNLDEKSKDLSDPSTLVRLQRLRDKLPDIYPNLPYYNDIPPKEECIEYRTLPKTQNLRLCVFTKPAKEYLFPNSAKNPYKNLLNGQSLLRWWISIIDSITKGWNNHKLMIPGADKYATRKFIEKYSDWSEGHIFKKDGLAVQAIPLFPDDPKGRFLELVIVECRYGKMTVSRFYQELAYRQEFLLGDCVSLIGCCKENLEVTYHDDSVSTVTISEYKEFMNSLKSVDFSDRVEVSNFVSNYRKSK
* hit, by the source's call; u = inconclusive; x = not tested or not shown. The sample as a whole holds a higher share of hits than the screen did.

SMILES	DENV2 CPE rescue	N-glyco inh	PglD inh	Rtt109 HAT inh
COc1cc2c(cc1OC)[C@@]13CCN4CC5=CCO[C@H]6CC(=O)N2[C@H]1[C@H]6[C@H]5C[C@H]43	3	7	-1	-12
COC(=O)C1=C(c2cc3ccccc3s2)C[C@@H]2CC[C@H]1N2C(=O)NCc1ccccc1	117*	-5	-5	1
O=C1NC(=O)N(Cc2ccco2)C(=O)/C1=C/C=C/c1ccco1	-3	36*	x	-2
COc1ccc(CC(=O)N(CCN(C)C)CC2CCCN(Cc3ccccc3F)C2)cc1 (stereo unspecified)	27*	-2	-5	3
Cc1ccccc1-[n+]1c(-c2ccccc2)cc(-c2ccccc2)cc1-c1ccccc1	76*	21	6	2
C[C@]12CC[C@@H]3c4ccc(O)c(O)c4CC[C@H]3[C@@H]1CC[C@@H]2O	-8	0	-2	132*
C[C@]12CC[C@@H](O)CC1=CCC1C2CC[C@@]2(C)C1C[C@@H](F)[C@H]2O (stereo partly specified)	33*	0	-2	-3
Cc1ccccc1-c1ccc([C@H]2[C@@H](CO)N3CCCCN(C(=O)Cc4ccccn4)C[C@@H]23)cc1	8	x	0	x
O=C(NCCN1CCC2(CC1)C(=O)NCN2c1ccccc1)c1ccccc1F	31*	x	x	x
Cc1ccc(N2C(=O)NC(=O)/C(=C\C=C\c3ccco3)C2=O)cc1C	x	47*	-7	-3
COC(=O)C1=C(c2ccc(F)cc2OCc2ccccc2)C[C@@H]2CC[C@H]1N2C(=O)N1CCCCC1	-11	-2	3	4
O=C(Cc1ccncc1)N1CCCCN2[C@@H](CO)[C@@H](c3ccc(C#CC4(O)CCCC4)cc3)[C@@H]2C1	0	x	4	x
CC=Cc1ccc2n(c1=O)C[C@H]1[C@H](CO)[C@@H](C(=O)OC)[C@@H]2N1CC1CCOCC1 (mixture of isomers)	-6	x	4	x
Cc1ccc2c(C)c3ccc4ccccc4c3c[n+]2c1	-11	37*	x	-4
COc1ccccc1CN1[C@H](CO)[C@H](c2ccccc2)C12CN(C(=O)Cc1ccccc1)C2	-11	x	x	x
O=C(Cc1ccccc1)N1CCCCN2[C@H](CO)[C@H](c3ccc(C#CC4(O)CCCC4)cc3)[C@@H]2C1	6	x	2	x
C[C@]12CC[C@H]3[C@@H](CCC4=CC(=O)CC[C@@H]43)[C@@H]1CC[C@@H]2O	u	-4	-2	-13
CCOC(=O)[C@@H]1[C@@H]2NC(=S)N(C)[C@@]1(C)Oc1ccccc12	15	x	-3	x
C=CCN1CC[C@]23c4c5ccc(O)c4OC2C(O)C=CC3[C@H]1C5 (stereo partly specified)	131*	1	-2	4
Cc1ccc(OC(=O)N(C)C[C@@H]2OCc3ccccc3-c3c(n(C)c4ccccc34)C(=O)N([C@@H](C)CO)C[C@H]2C)cc1	3	x	x	x
O=C1NC(=O)C(Sc2ccccc2[N+](=O)[O-])C(=O)N1	4	2	-1	86*
Cc1cccc(N2C(=O)NC(=O)/C(=C\C=C\c3ccco3)C2=O)c1	0	42*	x	1
COC(=O)C1=C(c2cccc(OCc3ccccc3)c2)C[C@@H]2CC[C@H]1N2C(=O)NCCOc1ccccc1	90*	-2	3	6
O=C(Nc1ccc(C(F)(F)F)cc1)OC1CN2CCC1CC2 (stereo unspecified)	39*	-6	x	1
COC(=O)C1=C(c2cccc(OCc3ccccc3)c2)C[C@@H]2CC[C@H]1N2C(=O)NCc1ccccc1	2	-6	4	-11
SMILES	DENV2 CPE rescue	N-glyco inh	PglD inh	Rtt109 HAT inh
O=C1NC(=O)N(c2ccc3c(c2)OCO3)C(=O)/C1=C/c1ccc(N2CCCC2)o1	77*	-4	x	-2
COC(=O)[C@@H]1[C@@H](CO)[C@@H]2Cn3c(cccc3=O)[C@H]1N2Cc1nccs1	0	x	1	x
COC(=O)C1C(c2ccc(C)cc2)CC2CCC1N2C (stereo unspecified)	28*	x	x	x
C[C@@H]1CC2C3CC=C4C[C@@H](O)CC[C@]4(C)C3CC[C@]2(C)[C@H]1O (stereo partly specified)	4	-2	-1	6
COC(=O)C1=C(c2cccc(OCc3ccccc3)c2)C[C@@H]2CC[C@H]1N2C(=O)NCc1ccc(Cl)cc1	25*	-6	3	2
COC(=O)C1=C(c2ccc(F)cc2OCc2ccccc2)C[C@@H]2CC[C@H]1N2C(=O)N1CCC(O)(c2ccc(Cl)cc2)CC1	77*	-4	0	-5
O=C(Nc1cccnc1)c1c(O)c2c(n(Cc3ccccc3)c1=O)CCCC2	x	-3	2	0
COc1ccc(-c2ccc3c(c2)CN(C(=O)NC2CCCCC2)Cc2cnnn2-3)cc1	24*	1	-5	x
Cc1ccc(N2C(=O)NC(=O)/C(=C\C=C\c3ccco3)C2=O)cc1	x	42*	-6	1
O=C(Cc1ccccn1)N1CCCCN2[C@H](CO)[C@@H](c3ccc(C#Cc4ccccc4)cc3)[C@@H]2C1	-6	x	2	x
COC(=O)[C@@H]1[C@@H](CO)[C@@H]2Cn3c(ccc(-c4ccccc4F)c3=O)[C@H]1N2Cc1ccncc1	-10	x	0	x
Cc1cc(N2CCOCC2)ccc1/C=C1\C(=O)NC(=O)N(c2ccccc2)C1=O	5	3	x	2
CN(C)c1ccc(/C=C/C=C2/C(=O)NC(=O)N(c3ccccc3)C2=O)cc1	-6	1	x	11
c1ccc(Nc2ccc(Nc3ccccc3)cc2)cc1	41*	1	-1	-4
O=C1CNC[C@@H]2[C@@H](c3ccc(Br)cc3)[C@@H](CO)N12	-10	x	x	x
O=C1NC(=O)N(Cc2ccccc2)C(=O)/C1=C\C=C\c1ccco1	-3	u	0	-6
O=C(Nc1cccc(C(F)(F)F)c1)OC1CN2CCC1CC2 (stereo unspecified)	6	-3	-8	-1
O=C(Nc1ccc(F)cc1)c1c(O)c2c(n(Cc3ccccc3)c1=O)CCCC2	x	-3	x	50*
N#Cc1cccc(-c2ccc([C@H]3[C@H]4CN(C(=O)Cc5ccccc5)CCCCN4[C@H]3CO)cc2)c1	9	x	-1	x
Cc1ccc(N)cc1N	66*	2	-1	-2
COc1ccc2c(c1)C13CCN4CC5=CCOC6CC(=O)N2C1C6C5CC43 (stereo unspecified)	71*	4	-3	x
Cc1ccc(N)c(N)c1	-10	-9	-5	0
CN1C(=O)/C(=C/C=C/c2ccco2)C(=O)NC1=S	-3	0	x	x
Cc1ccccc1C(=O)NCCN1CCC2(CC1)C(=O)NCN2c1ccccc1	-1	x	x	x
CCOc1ccc(N2C(=O)NC(=O)/C(=C\c3ccc(N4CCCCC4)o3)C2=O)cc1	x	-4	-1	-1
N#Cc1cccc(-c2ccc([C@H]3[C@H]4CN(C(=O)Cc5ccncc5)CCCCN4[C@H]3CO)cc2)c1	-8	x	0	x
C=C[C@@H]1C2=CCOC(=O)C2=CO[C@H]1O[C@@H]1O[C@H](CO)[C@@H](O)[C@H](O)[C@H]1O	23*	1	-7	6
O=C1CNC[C@H]2[C@H](c3ccc(Br)cc3)[C@H](CO)N12	4	x	x	x
